Experiment [1] concerns the target Adenosine receptor A1 (Bos taurus) (UniProt P28190). The experiment is described as follows: NVS_GPCR_bAdoR_NonSelective: NovaScreen (NVS) G Protein-Coupled Receptor Assay for bovine Adenosine Receptor (AdoR), Non-selective Binding (AID 2283244). Put shortly: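 Bovine striatal membranes, radioligand displacement binding, 1 h after dosing, filter-based scintillation counting. Screened in duplicate at 25 uM, then concentration-response up to 50 uM; loss of specific binding relative to DMSO.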

Experiment [2] deals with guinea pig Leukotriene B4 Receptor (LTB4), gene 100379538. Nature of the experiment: NVS_GPCR_gLTB4: NovaScreen (NVS) G Protein-Coupled Receptor Assay for guinea pig Leukotriene B4 Receptor (LTB4) (AID 2283247). An outline of the steps: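 Radioligand displacement on guinea pig spleen membranes, filter-based scintillation counting 2 h after dosing. Primary duplicate single point at 25 uM; hits over threshold (e.g. 30% inhibition) run in concentration-response up to 50 uM, DMSO baseline.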

The target in experiment [3] is guinea pig Leukotriene D4 Receptor (LTD4), CYSLTR1 (gene 100135514) (UniProt Q2NNR5). The experiment is described as follows: NVS_GPCR_gLTD4: NovaScreen (NVS) G Protein-Coupled Receptor Assay for guinea pig Leukotriene D4 Receptor (LTD4) (AID 2283248). Put shortly:
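Radioligand displacement on guinea pig lung membranes, 1 h incubation, filtration and scintillation counting; DMSO as negative control. Duplicate 25 uM primary screen, then singleton concentration-response up to 50 uM.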

In experiment [4] the target is human Serotonin, 5-Hydroxytryptamine Receptor 5A (5HT5A), HTR5A (gene 3361) (UniProt P47898). Nature of the experiment: NVS_GPCR_h5HT5A: NovaScreen (NVS) G Protein-Coupled Receptor Assay for human Serotonin, 5-Hydroxytryptamine Receptor 5A (5HT5A) (AID 2283251). Put shortly: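 Cell-free radioligand displacement binding on HEK293-derived membrane protein, 1 h incubation, filter-based scintillation counting. Primary screen in duplicate at 25 uM, actives followed in concentration series; loss of signal fitted versus DMSO.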
Chain of human Serotonin, 5-Hydroxytryptamine Receptor 5A (5HT5A), HTR5A (gene 3361) (P47898 whole entry, looked up): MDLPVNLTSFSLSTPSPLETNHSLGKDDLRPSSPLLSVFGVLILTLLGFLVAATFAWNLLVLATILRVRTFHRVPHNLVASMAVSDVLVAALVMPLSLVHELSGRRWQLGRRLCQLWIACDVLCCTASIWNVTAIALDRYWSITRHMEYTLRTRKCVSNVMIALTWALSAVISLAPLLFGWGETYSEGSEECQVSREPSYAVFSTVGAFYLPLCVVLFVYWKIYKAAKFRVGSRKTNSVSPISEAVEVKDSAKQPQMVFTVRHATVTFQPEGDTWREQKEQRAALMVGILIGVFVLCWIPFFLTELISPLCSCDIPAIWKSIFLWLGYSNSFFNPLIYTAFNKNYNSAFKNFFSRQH

Experiment [5] deals with rat Monoamine Oxidase, MAO-B, Peripheral (MAOBP), Maob (gene 25750) (UniProt P19643). Nature of the experiment: NVS_ENZ_rMAOBP: NovaScreen (NVS) Enzymatic Assay for rat Monoamine Oxidase, MAO-B, Peripheral (MAOBP) (AID 2283242).
Chain of rat Monoamine Oxidase, MAO-B, Peripheral (MAOBP), Maob (gene 25750) (P19643 whole entry, looked up): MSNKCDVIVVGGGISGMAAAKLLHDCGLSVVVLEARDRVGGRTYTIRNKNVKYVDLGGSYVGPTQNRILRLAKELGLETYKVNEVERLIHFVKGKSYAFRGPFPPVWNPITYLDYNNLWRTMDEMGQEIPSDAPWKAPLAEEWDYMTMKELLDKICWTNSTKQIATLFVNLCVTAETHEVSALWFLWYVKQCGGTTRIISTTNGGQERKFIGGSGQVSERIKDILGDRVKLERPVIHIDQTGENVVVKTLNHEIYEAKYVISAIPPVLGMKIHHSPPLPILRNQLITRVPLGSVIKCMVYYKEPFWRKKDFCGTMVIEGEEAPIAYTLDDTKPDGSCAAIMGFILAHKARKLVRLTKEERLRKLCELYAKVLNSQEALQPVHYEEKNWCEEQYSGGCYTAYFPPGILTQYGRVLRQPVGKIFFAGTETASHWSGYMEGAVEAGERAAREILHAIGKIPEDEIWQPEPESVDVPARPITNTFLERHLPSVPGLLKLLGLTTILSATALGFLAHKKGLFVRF
Experiment [6] deals with human Serotonin, 5-Hydroxytryptamine Receptor 2A (5HT2A), HTR2A (gene 3356) (UniProt P28223). Nature of the experiment: NVS_GPCR_h5HT2A: NovaScreen (NVS) G Protein-Coupled Receptor Assay for human Serotonin, 5-Hydroxytryptamine Receptor 2A (5HT2A) (AID 2283249). An outline of the steps: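 Human cortex membranes, cell-free radioligand binding; filter-based scintillation read 1.5 h after dosing. Duplicate screen at 25 uM first; displacement of specific binding (loss of signal) versus DMSO.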
Chain of human Serotonin, 5-Hydroxytryptamine Receptor 2A (5HT2A), HTR2A (gene 3356) (P28223 whole entry, looked up): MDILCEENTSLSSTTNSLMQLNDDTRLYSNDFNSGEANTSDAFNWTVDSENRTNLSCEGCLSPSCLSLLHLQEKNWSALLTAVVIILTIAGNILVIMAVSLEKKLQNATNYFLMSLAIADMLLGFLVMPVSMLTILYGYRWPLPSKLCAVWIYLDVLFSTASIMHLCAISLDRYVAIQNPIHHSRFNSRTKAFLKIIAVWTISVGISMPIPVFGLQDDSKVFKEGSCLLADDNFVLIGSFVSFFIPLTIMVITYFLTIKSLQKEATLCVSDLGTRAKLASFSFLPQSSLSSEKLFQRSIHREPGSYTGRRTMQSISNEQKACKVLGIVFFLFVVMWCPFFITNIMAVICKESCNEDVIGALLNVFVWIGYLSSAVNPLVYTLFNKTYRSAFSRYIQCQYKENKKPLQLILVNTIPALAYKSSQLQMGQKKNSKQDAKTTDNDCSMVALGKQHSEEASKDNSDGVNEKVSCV

The test system of experiment [7] is guinea pig Muscarinic, Peripheral (Mperiperal) Receptor, Non-selective Binding, gene 100379235. The experiment is described as follows: NVS_GPCR_gMPeripheral_NonSelective: NovaScreen (NVS) G Protein-Coupled Receptor Assay for guinea pig Muscarinic, Peripheral (Mperiperal) Receptor, Non-selective Binding (AID 2283250). Put shortly: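 Guinea pig bladder membranes, radioligand binding read 1 h after dosing by filter scintillation counting; loss of signal vs DMSO. Primary duplicate screen at 25 uM, then concentration-response up to 50 uM.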

Experiment [8] has as its system rat Monoamine Oxidase, MAO-A, Central (MAOAC), gene 29253. The experiment is described as follows: NVS_ENZ_rMAOAC: NovaScreen (NVS) Enzymatic Assay for rat Monoamine Oxidase, MAO-A, Central (MAOAC) (AID 2283243).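 Further: potency refers to inhibition seen as signal drop below DMSO baseline.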 Put shortly:
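Rat brain tissue extract served as the cell-free enzyme source; activity was measured by radiometric scintillation counting 1.5 hours after compound addition. Loss of signal relative to DMSO baseline indicated inhibition; primary screen at 25 uM in duplicate.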

Consider eight compounds from PubChem BioAssay (EPA / NIEHS).

Inconclusive results are not listed. Calls of active or inactive are those of the source. How the source made its calls: active means hit-call score of the fitted dose curve at least 0.9, where 1 is the maximum; inconclusive means response in the unintended direction; inactive means score below 0.9.

For orientation: AC50 means the concentration at which the activity in the assay is half-maximal.

Chain of guinea pig Leukotriene D4 Receptor (LTD4), CYSLTR1 (gene 100135514) (Q2NNR5 whole entry, looked up): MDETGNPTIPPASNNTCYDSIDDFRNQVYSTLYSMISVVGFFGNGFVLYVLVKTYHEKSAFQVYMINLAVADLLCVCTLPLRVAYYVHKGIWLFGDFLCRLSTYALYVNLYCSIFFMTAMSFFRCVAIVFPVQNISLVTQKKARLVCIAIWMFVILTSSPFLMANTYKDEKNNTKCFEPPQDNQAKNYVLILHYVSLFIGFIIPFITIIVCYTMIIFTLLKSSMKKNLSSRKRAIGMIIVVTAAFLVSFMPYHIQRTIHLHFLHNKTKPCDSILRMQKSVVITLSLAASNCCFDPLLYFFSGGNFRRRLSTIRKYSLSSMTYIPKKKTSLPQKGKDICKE
Chain of Adenosine receptor A1 (Bos taurus) (P28190 whole entry, looked up): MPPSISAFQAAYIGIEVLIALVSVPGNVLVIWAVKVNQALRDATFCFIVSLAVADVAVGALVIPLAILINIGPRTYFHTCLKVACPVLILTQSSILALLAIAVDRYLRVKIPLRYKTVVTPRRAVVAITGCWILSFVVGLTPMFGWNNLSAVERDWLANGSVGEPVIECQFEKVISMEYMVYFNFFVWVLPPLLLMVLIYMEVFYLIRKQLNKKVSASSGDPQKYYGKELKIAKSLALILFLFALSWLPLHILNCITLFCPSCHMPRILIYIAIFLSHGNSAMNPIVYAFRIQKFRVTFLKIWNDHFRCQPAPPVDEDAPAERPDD

`O=C(O)C(F)(F)C(F)(F)C(F)(F)C(F)(F)C(F)(F)C(F)(F)C(F)(F)C(F)(F)C(F)(F)C(F)(F)F`: the call in experiment [1], in experiment [3] and in experiment [4] was inactive. Moreover, the AC50 in experiment [2] is 5.1 µM (active). For the compound `CC12CC1(C)C(=O)N(c1cc(Cl)cc(Cl)c1)C2=O` (centres undefined), in experiment [5], the compound was called inactive. Regarding `O=C(O)C(F)(F)C(F)(F)C(F)(F)C(F)(F)C(F)(F)C(F)(F)F`, the AC50 in experiment [2] was 17.3 µM (active). Regarding `CCC(=O)C(CC(C)N(C)C)(c1ccccc1)c1ccccc1` (centres undefined), the AC50 is 4.1 µM (active) in experiment [5], 5.61 µM (active) in experiment [6], 7.94 µM (active) in experiment [7] and 6.69 µM (active) in experiment [4]. Regarding `N#CCc1ccc(Cl)cc1`, the AC50 in experiment [8] is 25 µM (active). For `CC(C)(C)c1cc(O)ccc1O`, the outcome in experiment [1] was inactive. For the compound `COP(=S)(OC)Oc1ccc(Sc2ccc(OP(=S)(OC)OC)cc2)cc1`, the call in experiment [3] was inactive. With `O=[N+]([O-])c1ccc2c3c(cccc13)CC2`, the AC50 in experiment [8] is 6.28 µM (active).
